Assay outcomes as filed in PubChem BioAssay.
This is a sample that favours compounds with a hit; in the whole collection about 3.8% have one here.
tim10-1 inh – inhibits growth of tim10-1 mutant yeast; inhibition, % at 20 µM; AID 463190; S. cerevisiae tim10-1 ts strain growth, BacTiter-Glo, 24 h; 330,000 tested, 2.2% active;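 active = inhibition of at least 40%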;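 note: mutant grown at 25 °C; 0% = DMSO wells with yeast and 100% = wells holding no yeast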
TIM10 inh – inhibits growth of TIM10 yeast strain; S. cerevisiae TIM10 strain growth, BacTiter-Glo luminescence, 24 h; 330,000 tested, 1.4% active; inhibition, % at 10 µM;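 active = inhibition of 40% or more at the single tested concentration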;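 note: wild-type TIM10 isogenic control strain grown at permissive 25 °C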
B2AR ag – agonists of human beta-2 adrenergic receptor inducing internalization; P07550; Am2.2-beta2AR cells, FAP receptor internalization, flow cytometry; response, % (concentration not given with the values); 340,000 tested, 0.43% active; AID 504454;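 active = response above a set limit, near 3 SD of response in nonfluorescent compounds, cut at about 42% in these data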
Target sequence (P07550 whole entry, looked up): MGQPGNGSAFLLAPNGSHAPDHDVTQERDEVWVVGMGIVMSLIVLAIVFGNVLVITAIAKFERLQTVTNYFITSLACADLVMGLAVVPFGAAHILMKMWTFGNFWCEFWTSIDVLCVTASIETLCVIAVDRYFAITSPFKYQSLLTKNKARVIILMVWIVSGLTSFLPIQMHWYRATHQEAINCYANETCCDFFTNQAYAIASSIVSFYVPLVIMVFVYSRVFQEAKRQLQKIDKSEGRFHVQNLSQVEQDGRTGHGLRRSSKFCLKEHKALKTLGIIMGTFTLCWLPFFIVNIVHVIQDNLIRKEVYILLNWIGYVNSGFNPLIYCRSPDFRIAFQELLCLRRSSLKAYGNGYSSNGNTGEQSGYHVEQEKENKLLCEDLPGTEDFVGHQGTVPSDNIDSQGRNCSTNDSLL
PfHsp90 yeast 2 – inhibits growth of yeast expressing Plasmodium falciparum Hsp90; S. cerevisiae expressing PfHsp90, BacTiter-Glo ATP, 48 h; yeast lacking PDR1 and PDR3 efflux regulators; inhibition, % at 9.4 µM; 310,000 tested, 0.32% active;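 active = every replicate shows inhibition above about 80%, whatever the replicate mean, limit read from the data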;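 note: 0% = DMSO neutral controls and 100% = 20 µM radicicol positive controls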
tim23-1 inh – tim23-1 yeast growth inhibition; 330,000 tested, 1.3% active; inhibition, % at 20 µM; S. cerevisiae tim23-1 growth, BacTiter-Glo luminescence, 24 h;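 active = growth inhibition of the mutant yeast at or above 50%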;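 note: temperature-sensitive mutant grown at 25 °C; plate controls were DMSO-treated mutant yeast for no effect and medium wells lacking yeast for full effect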
tim10-1 conf – confirmation of tim10-1 mutant yeast growth inhibitors. shares compounds with tim10-1 inh. S. cerevisiae tim10-1 ts strain growth, BacTiter-Glo, 24 h. inhibition, % at 20 µM. 7,400 tested, 56% active. AID 463213;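 active = inhibition of yeast growth at or above a set limit in either of two repeat tests at 20 µM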;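 note: tim10-1 mutant grown at permissive 25 °C to find synthetic lethal compounds; 0% = DMSO yeast wells and 100% = medium wells without yeast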
The depositor's hits bear a star; · = no result given.

SMILES	tim10-1 inh	TIM10 inh	B2AR ag	PfHsp90 yeast 2	tim23-1 inh	tim10-1 conf
CN(C)CC/C=C1\c2ccccc2Sc2cc(F)c(Cl)cc21	23	0	9	0	-45	·
Cc1c([C@H]2[C@@H](CC#N)C2(C)C)c2ccccc2n1C	22	21	8	0	5	·
O=C(C=Cc1ccccn1)c1ccccc1O	·	·	49*	114*	·	·
CN(C)CCNCCCNc1c2ccccc2nc2cccc([N+](=O)[O-])c12	·	·	-3	16	·	·
CCN(C[C@H]1N[C@@](CC)(C(=O)OC)[C@H]2C(=O)N(Cc3ccccc3)C(=O)[C@@H]12)S(=O)(=O)c1ccc(OC(F)(F)F)cc1	4	8	4	-18	22	·
O=C(Nc1ccccc1)OCC1COC(c2ccccc2)(c2ccccc2)O1 (stereo not given)	·	·	-7	3	·	·
O=C(Nc1cc(Cl)ccc1Cl)c1ccco1	9	-6	-6	45	17	·
O=C(c1cc2c(ccc3ccccc32)oc1=O)N1CCCC1	2	-2	-12	22	-8	·
O=C(CSc1ccccc1C(=O)NCc1ccccc1)NC12CC3CC(CC(C3)C1)C2	40*	35	2	2	34	32*
Cc1cc(=O)oc2cc(OCc3nnc(-c4ccccc4Br)o3)ccc12	44*	25	2	-31	18	21
COc1ccc(OCC(=O)Nc2ccc(S(=O)(=O)N3CCOCC3)cc2)cc1	48*	33	0	-14	24	32*
CC[C@]1(C(=O)OC)[C@H]2C(=O)N(C)C(=O)[C@H]2[C@H]2CN=C(SC)N21	·	·	-2	-9	·	·
CC(=O)OCC1CC(COC(C)=O)C(COC(C)=O)CC1COC(C)=O (stereo not given)	·	·	-7	51	·	·
CC1CCC(NC(=O)CSc2nnc(-c3cccnc3)o2)CC1 (stereo not given)	10	19	-5	5	18	·
COCCn1c(-c2ccc(OC)cc2)cnc1SCC(=O)Nc1cccc2ccccc12	45*	-9	4	3	26	9
Cc1n[nH]c(=S)n1/N=C/c1cccc(OCc2ccccc2)c1	41*	26	-7	7	37	28
CC(C)N(C(=O)c1nn(C)c2c1CSc1ccccc1-2)C1CCCCC1	50*	9	-1	-2	48	12
O=C1c2ccccc2C(=O)c2c1cccc2-n1nnc2ccccc21	-19	-3	-8	-18	1	·
CCCNC(=O)c1sc2c(c1C(=O)Nc1ccccn1)CCCC2	47*	15	-14	4	38	27
O=C(Cc1n[nH]c(=O)c2ccccc12)Nc1cc(C(F)(F)F)ccc1-n1cncn1	1	-6	-2	5	17	·
C=CCNC(=S)NNC(=O)c1cc(-c2cccnc2)nc2ccccc12	11	13	-9	9	14	·
Cn1cnnc1SCc1ccc(C(=O)N=Nc2c(O)n(Cc3ccc(Cl)cc3)c3ccccc23)cc1	18	16	7	-1	28	·
O=C(c1ccc(Cl)cc1)N1CCN(S(=O)(=O)/C=C/c2ccccc2)CC1	46*	20	-7	-10	42	22
CCN(c1ccc2c(c1)OCO2)S(=O)(=O)c1cc2c(cc1Br)CCN2C(=O)C1CC1	·	·	24	4	·	·
COc1cc(/C=N/NC(=S)NCC2CCCO2)cc(OC)c1OC (stereo not given)	10	9	-2	-4	16	·
SMILES	tim10-1 inh	TIM10 inh	B2AR ag	PfHsp90 yeast 2	tim23-1 inh	tim10-1 conf
COc1ccc(-n2cc3c(-c4cccc(Br)c4)nnc(C)c3n2)cc1	46*	26	-59	-5	48	31
Cc1cccc(C)c1OCC(=O)N(Cc1ccc(Cl)cc1)C1CCS(=O)(=O)C1 (stereo not given)	40*	15	6	5	36	-7
F[B-](F)(F)c1cc2cc(Br)ccc2s1	·	·	-2	117*	·	·
CCOC(=O)N1CCN(C(=O)c2ccc(CSc3ccc(Cl)cc3)cc2)CC1	45*	34	2	30	38	45*
COc1ccccc1-c1nn2c(C(F)(F)F)nnc2s1	45*	29	-2	·	20	34*
COc1ccc2cc(C(=O)N3CCCCCC3)sc(=O)c2c1OC	8	-4	0	10	31	·
Cc1ccc(C(C(=O)NCC2CCCO2)N(C(=O)c2snc(C(N)=O)c2N)c2ccc(C)c(C)c2)o1 (stereo not given)	6	14	0	-56	22	·
